Screens as filed in PubChem.
SNCA expr inhib: Primary qHTS assay for inhibitors of alpha-synuclein gene (SNCA) expression; hit rate 0.17% among 140,000; HEK-293 SNCA-luciferase knock-in, luminescence, 24 h; Potency, µM (top dose mostly 57.2 µM), hits mostly inhibitors; also: nearly all actives have a fitted effect of over 45% in size
hNpr1 antagonist: Natriuretic polypeptide receptor (hNpr1) antagonism - Primary qHTS | HEK293 hNpr1 GloSensor cGMP, ANP-stimulated luminescence | Potency, µM (doses to about 46.3 µM), hits mostly inhibitors | Atrial natriuretic peptide receptor 1 (Homo sapiens), P16066 | hit rate 1.6% among 76,000; calls by dose curve; also: nearly all actives have a fitted effect of over 60% in size
Target sequence (P16066 whole entry, looked up): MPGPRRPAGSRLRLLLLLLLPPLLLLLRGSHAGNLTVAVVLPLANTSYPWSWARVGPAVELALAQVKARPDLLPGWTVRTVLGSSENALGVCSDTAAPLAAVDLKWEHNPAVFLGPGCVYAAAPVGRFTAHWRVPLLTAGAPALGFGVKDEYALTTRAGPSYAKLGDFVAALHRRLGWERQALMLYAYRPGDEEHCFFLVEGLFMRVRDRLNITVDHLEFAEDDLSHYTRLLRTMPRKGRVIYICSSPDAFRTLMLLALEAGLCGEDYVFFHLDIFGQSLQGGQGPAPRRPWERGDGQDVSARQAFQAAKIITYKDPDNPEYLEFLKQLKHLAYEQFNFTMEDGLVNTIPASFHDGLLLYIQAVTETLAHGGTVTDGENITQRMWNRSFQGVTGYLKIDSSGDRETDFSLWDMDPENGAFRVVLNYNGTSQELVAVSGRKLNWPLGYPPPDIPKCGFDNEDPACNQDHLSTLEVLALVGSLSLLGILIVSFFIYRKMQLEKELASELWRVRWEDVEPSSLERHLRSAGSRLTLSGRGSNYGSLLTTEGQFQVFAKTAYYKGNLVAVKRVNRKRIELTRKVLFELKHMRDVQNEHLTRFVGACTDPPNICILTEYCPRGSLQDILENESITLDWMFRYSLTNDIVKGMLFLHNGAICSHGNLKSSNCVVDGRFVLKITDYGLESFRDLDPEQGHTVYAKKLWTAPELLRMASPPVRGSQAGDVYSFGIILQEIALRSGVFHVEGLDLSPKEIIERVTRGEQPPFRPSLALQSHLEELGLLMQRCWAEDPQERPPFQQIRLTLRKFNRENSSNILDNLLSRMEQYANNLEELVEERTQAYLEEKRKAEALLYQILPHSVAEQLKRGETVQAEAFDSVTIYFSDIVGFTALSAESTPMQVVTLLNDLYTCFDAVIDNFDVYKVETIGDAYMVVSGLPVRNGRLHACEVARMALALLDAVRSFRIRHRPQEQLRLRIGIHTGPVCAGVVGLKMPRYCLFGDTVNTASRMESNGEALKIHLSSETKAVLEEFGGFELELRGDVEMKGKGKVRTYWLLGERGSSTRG
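HEK293 cells stably expressing human Npr1 and cGMP GloSensor pGS-40F, loaded 2 h with 2% GloSensor reagent, given compound 30 min at room temperature. Luminescence read before and 20 min after 0.1 nM hNppA.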
HEK293 viab: GF-AFC viability counterscreen for inhibitors of alpha-synuclein gene (SNCA) expression; hit rate 0.12% among 150,000; HEK-293-SNCA-luc viability, GF-AFC fluorescence, 24 h; Potency, µM (top dose mostly 57.1 µM), most hits filed as cytotoxic; also: nearly all actives have a fitted effect of over 30% in size
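Cytotoxicity counterscreen: after 24 h compound treatment of genome-edited SNCA-luciferase HEK-293 cells, live-cell protease substrate GF-AFC read by fluorescence after 30 min; activity scaled between DMSO (0%) and medium-only (-100%), curves Hill-fitted.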
FLuc inh-1: Firefly luciferase inhibition profiling of diverse chemical library using quantitative high-throughput screening; hit rate 2.5% among 76,000; purified P. pyralis luciferase, luminescence, biochemical; Potency, µM (top dose mostly 115 µM), most hits filed as inhibitors; also: nearly all actives have a fitted effect of over 65% in size
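FLuc 10nM, D-luciferin 10uM, ATP 10uM, Mg acetate 10mM, Tris acetate pH 7.5, Tween/BSA; cpd qHTS; enzyme added last; CCD luminescence.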
NIH3T3 tox: Cytotoxic Profiling in NIH 3T3 Cell Line of Diverse Libraries Using Quantitative High-Throughput Screening | NIH 3T3 viability, CellTiter-Glo ATP luminescence, 48-72 h | Potency, µM (series often up to 96.7 µM), usual class: inhibitors | hit rate 4.3% among 94,000 | AID 1345082, 2018; also: nearly all actives have a fitted effect of over 55% in size
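First NIH 3T3 cells are plated at 400 cells/well; next compound is pinned in; then plates incubate 48 or 72 hr at 37 °C; finally CellTiter-Glo is added and luminescence read after 10 min.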
HEK cytotox: Cytotoxic Profiling in HEK 293 Cell Line of Diverse Libraries Using Quantitative High-Throughput Screening | HEK 293 viability, ATP luminescence (CellTiter-Glo), 48-72 h | Potency, µM (top dose mostly 115 µM), most hits filed as inhibitors | AID 1345083, 2018 | hit rate 6.6% among 94,000; also: nearly all actives have a fitted effect of over 60% in size
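Read-out: CellTiter-Glo ATP luminescence. Cells: HEK 293, 250 cells/well. Exposure: 48 or 72 hr, 37 degree Celsius.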
FLuc SDR -ATP: Firefly luciferase (FLuc-C-HiBiT) SDR gain of signal screen - without ATP; shares compounds with FLuc inh-1; Purified FLuc-C-HiBiT, Nano-Glo HiBiT luminescence, no ATP; Potency, µM (doses to about 32.7 µM), most hits filed as activators; hit rate 7.8% among 1,300; AID 1963318, 2024; also: nearly all actives have a fitted effect of over 55% in size
FLuc SDR ATP: Firefly luciferase (FLuc-C-HiBiT) SDR gain of signal screen - plus ATP; Potency, µM (highest dose often 32.7 µM), actives largely listed as activators; purified FLuc-C-HiBiT + ATP, HiBiT complementation luminescence; shares compounds with FLuc inh-1; hit rate 8.7% among 1,300;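 also: signal reports ligand binding via conformational change of the enzyme rather than luciferase catalysis; nearly all actives have a fitted effect of over 55% in size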
FLuc inh-2: Firefly luciferase (FLuc-C-HiBiT) enzymatic inhibition screen - Functional assay; purified FLuc-C-HiBiT enzyme, luciferin luminescence; shares compounds with FLuc inh-1; hit rate 42% among 1,300; Potency, µM (highest dose often 32.7 µM), usual class: inhibitors; also: nearly all actives have a fitted effect of over 70% in size
Numbers stand for hits; . = inactive; ? = inconclusive; / = no result shown; [ ] = remark or other dose. Rows were chosen to be rich in hits. Some 7.2% of all compounds tested hit in one or more screens of this group. Unless noted, calls follow the shape of the dose curve; as a rule, active = well fitted curve in the direction sought with a large enough effect; inconclusive = small, poorly fitted or top-dose-only effect, or another doubt; inactive = no such curve, though single readings can be large; an effect the other way counts as inactive or inconclusive.

SMILES	SNCA expr inhib	hNpr1 antagonist	HEK293 viab	FLuc inh-1	NIH3T3 tox	HEK cytotox	FLuc SDR -ATP	FLuc SDR ATP	FLuc inh-2
Cc1ccc(-c2nc(-c3ccccc3)no2)c(Cl)c1	/	/	/	/	/	/	3.9µM	3.5µM	0.2µM
COc1cccc(-c2noc(Nc3ccc4c(c3)OCCO4)n2)c1	.	5µM	.	0.32µM	.	?	?	?	1.6µM
Cc1ccc(C(=O)Nc2ccc(-c3cn4cccnc4n3)cc2)cc1C	.	/	.	/	/	/	/	/	/
CC(C)=CC(=O)N1CC[C@H](NC(=O)NC(C)C)[C@H]1C(=O)N[C@H](Cc1c[nH]c2ccccc12)C(N)=O	.	.	.	.	.	.	/	/	/
Cc1ccccc1NC(=O)N1CCC(CCNC(=O)c2ccnn2C)CC1	.	.	.	.	.	.	/	/	/
COc1ccc(-c2nc3ccccc3s2)cc1NC(=O)c1ccccc1F	.	/	.	/	/	/	.	.	.
COc1cccc(CNC(=O)c2nc3sccn3c2-c2cccc(C(F)(F)F)c2)c1	.	/	.	/	?	?	/	/	/
CCCCC(=O)Nc1cccc(-c2nc3ccccc3s2)c1	.	/	.	/	/	/	.	.	?
CC(=O)N(C1CC1)C1CCOC2(CCN(C(=O)Nc3ccccc3)CC2)C1 (configuration not stated)	.	.	.	.	.	.	/	/	/
COc1ccc(-c2cc3c(=O)n(CCNC(=O)c4c(F)cccc4Cl)ccn3n2)cc1	.	.	.	3.2µM	.	?	?	?	?
COc1ccc(OC)c(NC(=O)Cn2nc3n(c2=O)CCCCC3)c1	.	.	.	.	.	.	/	/	/
O=C(Nc1cccc(-c2ccc(N3CCOCC3)nn2)c1)Nc1ccccc1F	.	?	.	1.6µM	?	18µM	?	?	2.8µM
CSc1ccc(C(=O)Nc2ccc(-c3nc4ccccc4s3)c(O)c2)cc1	.	/	.	/	/	/	.	.	.
CC(Cn1cccn1)C(=O)N1CCc2onc(-c3ccc(F)c(F)c3)c2C1 (configuration not stated)	?	.	.	.	.	?	/	/	/
CCc1ccccc1Nc1nc(-c2cccc(OC)c2OC)no1	.	.	.	14µM	?	?	.	.	?
COc1ccc(CC(=O)Nc2ccc(-c3nc4ccccc4s3)c(C)c2)cc1OC	.	/	.	/	/	/	.	.	.
COc1ccc(C(=O)NC2CCN(c3cc(-c4ccccc4)[nH]n3)C2)cc1OC (configuration not stated)	?	.	.	.	.	?	/	/	/
CC(C)CN1CCN(C(=O)C2(CCO)CC23CCOCC3)CC1 (configuration not stated)	.	.	.	.	.	.	/	/	/
CN(Cc1cccnc1)c1nc2c(c(=O)[nH]1)CCN(Cc1ccc(C(F)(F)F)cc1)CC2	.	.	.	.	?	32µM	/	/	/
O=C(c1ccc(Cl)cc1)N1CC2(CCN(Cc3ccc(Cl)cc3)C2)Cc2ccccc21 (configuration not stated)	.	/	.	/	?	?	/	/	/
CCN1Cc2nc(OC)c(CNC(=O)C3(C)CCCCO3)cc2C1=O (configuration not stated)	.	.	.	.	.	.	/	/	/
CCOC(=O)c1ccc(NC(=O)c2nsc3ccccc23)cc1	.	/	.	/	/	/	.	.	3.5µM
O=C(NC1CCN(Cc2cccc(-c3ccc(F)c(F)c3)c2)CC1)c1ccccc1	.	/	.	/	?	?	/	/	/
O=C(NC[C@H]1Cn2cc(-c3ccc4c(c3)OCCCO4)nc2CO1)c1ccc2c(c1)OCO2	.	.	.	10µM	.	?	?	?	?
O=C1COc2ccc(OCc3cccnc3)nc2CN1CCOc1ccccc1	.	?	.	.	?	?	/	/	/
SMILES	SNCA expr inhib	hNpr1 antagonist	HEK293 viab	FLuc inh-1	NIH3T3 tox	HEK cytotox	FLuc SDR -ATP	FLuc SDR ATP	FLuc inh-2
COc1cccc(-c2cccc(C(=O)N3CCCC3C(=O)NCc3ccccc3F)c2)c1 (configuration not stated)	.	/	.[12.5 µM]	/	?	?	/	/	/
COc1ccccc1-c1noc(-c2ccc(N3CCN(C)CC3)c([N+](=O)[O-])c2)n1	.	/	.	/	/	/	?	?	5µM
Cc1ccc(C2Cn3nnc(C(=O)N4CCC(C(=O)NCc5ccccn5)CC4)c3CO2)cc1 (configuration not stated)	.	.	.	11µM	.	.	.	?	?
Cc1ccc(C2Cn3nnc(C(=O)N4CCC(C(=O)Nc5ccc(F)cc5)CC4)c3CO2)cc1 (configuration not stated)	.	.	.	11µM	.	.	.	?	?
CCc1cccc2c(C(CC(=O)N3CCCC3)c3cccc(Cl)c3)c[nH]c12 (configuration not stated)	.	.	.	.	.	?	/	/	/
COc1cccc(-c2noc(Nc3ccc(OC)c(OC)c3)n2)c1	.	?	.	2µM	?	?	?	.	3.9µM
COc1ccc(-c2n[nH]c3c2CC(=O)N(Cc2ccccn2)C3)cc1F	.	.	.	.	?	?	/	/	/
COc1ccc(-c2nc(C)nc3c2CN(C(=O)c2ccccc2Cl)CC3)cc1	.	/	.	/	.	.	/	/	/
CCOc1ccc(CCNC(=O)c2sc3nc4n(c(=O)c3c2C)CCCC4)cc1OCC	.	/	.	/	/	/	/	/	/
Cc1ccc(C(=O)NCCc2ncc(C)n2CC2CC2)cn1	.	/	?	/	.	.	/	/	/
Cc1ccc(-c2cccc(CN3CCCC(NC(=O)NC4CCCC4)C3)c2)cc1Cl (configuration not stated)	.	/	.	/	.	.	/	/	/
Cn1ccnc1CN1C(=O)CO[C@H](c2ccc(NC(=O)Nc3ccccc3)cc2)[C@H]1CO	.	.	.	10µM	.	.	.	.	?
